This is a sample that favours compounds with a hit; in the whole collection about 1.2% have one here.
HIF activator: HIF pathway transcriptional activation. U2OS HRE-luciferase reporter, luminescence; normalized: DMSO 0%, desferrioxamine 100%. activation, % at 7.5 µM (by protocol). hit rate 0.32% among 300,000. AID 1910;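 active means mean activation of at least 10% of the iron chelator positive control signal, with at least half of replicates also reaching 10%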
LANA-H2B inh: blocks KSHV LANA binding to histone H2A/H2B; hit rate 0.6% among 320,000; cell-free LANA-H2A/H2B peptide, fluorescence polarization; Q9QR71; inhibition, % (no concentration beside the values); in the data active means inhibition mostly above about 10%, no sharp cut-off; inactive means mostly below about 6.7%
Yeast superoxide: lowers age-related superoxide in aged yeast cells. S. cerevisiae aged cells, superoxide DHE fluorescence; active compounds read low. superoxide response (% of plate mean), % at 10 µM. hit rate 0.18% among 330,000;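 active means superoxide response under a set limit, about three screen SD below normal, cut at about 65% in these data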;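 further: yeast aged for seven days with compound at 30 °C before DHE staining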
HDAC3 inh: blocks human histone deacetylase 3; O15379; recombinant HDAC3, fluorogenic peptide/trypsin coupled, fluorescence; inhibition, % at 8.3 µM; hit rate 0.15% among 320,000; AID 2718; in the data active means inhibition above about 26%, passing the limit was not always enough
Target sequence (O15379 whole entry, looked up): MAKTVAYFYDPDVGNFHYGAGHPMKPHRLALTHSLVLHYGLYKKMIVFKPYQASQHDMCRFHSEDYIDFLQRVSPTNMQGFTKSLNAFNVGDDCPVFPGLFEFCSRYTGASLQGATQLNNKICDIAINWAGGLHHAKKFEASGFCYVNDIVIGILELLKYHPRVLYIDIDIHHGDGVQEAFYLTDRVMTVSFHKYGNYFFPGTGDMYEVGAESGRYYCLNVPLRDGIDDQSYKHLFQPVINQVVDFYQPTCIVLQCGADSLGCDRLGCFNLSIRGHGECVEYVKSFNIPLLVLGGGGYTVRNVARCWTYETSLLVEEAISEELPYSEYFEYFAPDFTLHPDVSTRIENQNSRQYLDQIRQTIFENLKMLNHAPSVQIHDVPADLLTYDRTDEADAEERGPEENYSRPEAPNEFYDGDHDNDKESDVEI
Hits are given with their value; . = inactive; ? = inconclusive; / = no result given; + = active, no number.

SMILES	HIF activator	LANA-H2B inh	Yeast superoxide	HDAC3 inh
Cc1cc([N+](=O)[O-])nn1CC(=O)NC1CCCCC1	.	19.5	.	.
O=C(N/N=C/c1cc(Br)cc(Br)c1O)c1ccncc1	13	.	.	.
Cc1ccn(CC(=O)N2CCCC(N3CCN(c4ccc(F)cc4)CC3)C2)n1 (stereo unspecified)	.	/	/	/
O=C1c2ccccc2C(O)(c2ccccc2)N1c1ccncc1 (stereo unspecified)	.	.	.	.
COc1cc(NC(=O)C2CCN(S(=O)(=O)c3cccs3)CC2)cc(OC)c1	.	.	.	.
O=S(=O)(NC1CC2CCC1C2)c1ccc2c(c1)OCCO2 (stereo unspecified)	.	20.1	.	.
COc1ccc([C@H]2CC(=O)C=C(c3cccc4c3Oc3ccccc3S4)C2)cc1	/	.	.	.
CCOC(=O)c1cc2sccc2n1CC(=O)Nc1ccc(OC)cc1	36.0	.	.	.
O=C(N/N=C/c1ccccn1)c1ccccc1	.	.	.	.
CC(C)C(=O)Nc1ccccc1-c1nc2ccccc2[nH]c1=O	.	.	.	.
COc1ccc(NC(=O)CCS(=O)(=O)c2ccc3c(c2)CCCN3C(C)=O)cc1Cl	.	.	.	.
O=C(Nc1nc(-c2ccccc2)cs1)C1c2ccccc2Oc2ccccc21	.	46	.	.
Cc1ccc(S(=O)(=O)N(C)c2ccc(C(=O)NCC(c3ccco3)N(C)C)cc2)cc1 (stereo unspecified)	/	35.2	.	.
COc1ccccc1N1CC=C(c2cccc([N+](=O)[O-])c2)NC1=O	.	.	.	.
CCC(C)NC(=O)CSc1nc2ccccc2c(=O)n1-c1c(C)n(C)n(-c2ccccc2)c1=O (stereo unspecified)	.	100.2	.	.
COc1ccc(/C=N/n2c(C3CCCCC3)n[nH]c2=S)c(OC)c1	.	.	.	.
CCC(C)[C@H](NC(=O)NCCC1=CCCCC1)C(=O)O (stereo partly specified)	.	35.2	.	.
CCc1ccc(C(=O)NNC(=O)c2c(CC)noc2C)cc1	.	.	.	.
Cc1nc2ccccc2n1CCC(=O)O	.	.	.	.
CC1CCCC(NS(=O)(=O)c2ccc3c(c2)OCCO3)C1C (stereo unspecified)	.	.	.	.
O=C(Oc1ccc2cc(Br)ccc2c1)N1CCCCCC1	.	.	58	.
CCN(CC)c1ccc(S(=O)(=O)N2CCCCC2)cc1NC(=O)C1CCC1	.	71.1	.	.
Cc1ccccc1C(C)NS(=O)(=O)c1ccc2c(c1)OCCO2 (stereo unspecified)	/	.	.	.
CC(C)(C)c1ccc(Cn2nnc3c(=O)[nH]c(C4CCCN(C(=O)c5cccs5)C4)nc32)cc1 (stereo unspecified)	.	.	.	.
CN1/C(=C/C=C(C#N)C#N)C=Cc2ccccc21	.	.	.	.
SMILES	HIF activator	LANA-H2B inh	Yeast superoxide	HDAC3 inh
CCNC(=S)Nc1ccc2ncoc2c1	.	31.4	.	.
CCOC(=O)/C(C#N)=C/C=C1\C=Cc2ccccc2N1CC	17.8	.	.	?
COc1ccccc1C(C)NC(=O)C1CCN(S(=O)(=O)c2cccs2)CC1 (stereo unspecified)	/	+	.	.
Cc1cc(O)c(C(C)C)cc1C1(c2cc(C(C)C)c(O)cc2C)OC(=O)c2ccccc21	.	15	.	.
CCN(CC(=O)Nc1ccc(OC)cc1)C(=O)Cc1coc2cc(C)c(C)cc12	/	55.6	.	.
COc1ccc(C(=O)CCNc2ccc(C)c(Cl)c2)cc1	.	.	.	.
CSc1nc2ccc(Cl)cc2[nH]1	.	.	.	.
COc1ccc(/C=N/NC(=O)c2ccoc2C)cc1O	260.9	.	.	.
CCc1cc2ccc(C)cc2nc1SCC(=O)c1ccc(NC(C)=O)cc1	.	.	.	68.5
Cc1ccc(NC(=S)N(Cc2ccco2)C2CCN(C(C)C)CC2)cc1	.	.	.	.
Cc1ccc(S(=O)(=O)n2cccc2C)cc1	.	.	.	.
COc1cnc(-c2ccccn2)nc1NC(C)C	177.7	.	.	.
O=C(N/N=C/c1cc([N+](=O)[O-])ccc1O)c1cccc2ccccc12	11.1	.	.	.
COc1ccc(NC(=O)CCS(=O)(=O)c2ccc3c(c2)CCN3C(C)=O)cc1	10.4	.	.	.
CC(Oc1ccc2ccc(=O)oc2c1)C(=O)NCCN1CCOCC1 (stereo unspecified)	61	.	.	.
CCC1CCc2sc(C(=O)NCC3CCCO3)cc2C1 (stereo unspecified)	/	.	.	.
CCC1CCc2sc(C(=O)NCc3ccccn3)cc2C1 (stereo unspecified)	21.9	.	.	.
CCN1C(=O)[C@H]2[C@@H](c3ccc(-c4ccc(F)cc4)cc3)N[C@@](C)(C(=O)OC)[C@H]2C1=O	/	.	.	.
O=C(CSc1cccc[n+]1[O-])Nc1ccccc1Oc1ccccc1	.	+	.	.
CC(C)C1COC(c2cccn2Cc2ccccc2Cl)=N1 (stereo unspecified)	.	19.6	.	.
O=Cc1c(C(=O)O)n(CC(=O)O)c2ccccc12	.	.	.	.
O=S(=O)(NC1CC1)c1ccc(S(=O)(=O)N2CCC3(CC2)OCCO3)cc1	.	18.9	.	.
Cc1ccccc1OCC(=O)N/N=C/c1ccccn1	.	26.7	.	.
Cc1ccc2c(c1)nnn2C1CCN(S(=O)(=O)c2ccc(C(=O)O)cc2)CC1	.	126	.	.
COc1ccc2c(c1)CCc1sc(NC(=O)c3ccco3)nc1-2	.	.	.	.
SMILES	HIF activator	LANA-H2B inh	Yeast superoxide	HDAC3 inh
O=[N+]([O-])c1ccc(/C=C/c2ccc3cccc([N+](=O)[O-])c3n2)cc1	.	.	.	.
Cc1c(-n2c(SCC(=O)NC(C)C)nc3ccccc3c2=O)c(=O)n(-c2ccccc2)n1C	.	.	.	.
COc1cc(/C=C/C(=O)N2CCN(C(=O)/C=C/c3cc(OC)c(OC)c(OC)c3)CC2)cc(OC)c1OC	.	.	.	.
CCOC(=O)C(CC)n1cnc2c(nnn2-c2ccc(F)cc2)c1=O (stereo unspecified)	.	.	.	.
COc1ccc2c(c1)c(=O)oc1cc3occ(C(C)(C)C)c3cc12	.	12.1	.	.
CCOc1ccc(-c2csc(NC(=O)CSC3=NC(=O)CN3C(C)=O)n2)c2ccccc12	.	.	.	.
C/C(=N\OCC(=O)OCC(=O)NC(=O)c1ccc(OC(F)F)cc1)c1ccc2c(c1)OCO2	.	.	.	.
O=C(CC(C(=O)O)P(=O)(c1ccccc1)c1ccccc1)c1ccccc1 (stereo unspecified)	.	.	.	.
COc1cc(NC(=O)C2CC2)c(OC)cc1NC(=O)CCC(=O)NC1CCN(Cc2ccccc2)CC1	.	.	.	.
COc1cc([N+](=O)[O-])ccc1N1C(=O)CC(Sc2nccc(C)n2)C1=O (stereo unspecified)	.	15.0	.	.
Cc1ccc2nc(-c3ccccc3NC(=O)CCC(=O)O)c(=O)[nH]c2c1	24.1	.	.	.
COc1ccc2[nH]c(C(=O)N/N=C/c3ccc(O)cc3O)cc2c1	25.1	.	.	.
CN(Cc1ccc(F)cc1)C(=O)c1ccc(NS(=O)(=O)c2ccc3[nH]c(=O)[nH]c3c2)cc1	.	.	.	.

Bioassay records deposited in PubChem BioAssay by several laboratories.
